Test [1] is described as follows: NCI Yeast Anticancer Drug Screen. Data for the rad50 strain (AID 155).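 Further: 0% = growth of vehicle-only cultures of the same strain.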 Particulars: S. cerevisiae rad50 strain growth inhibition, hits give high values. In short, it runs like this:
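Compounds were tested on a yeast strain with an engineered DNA damage repair alteration; the reported value is growth inhibition normalised to vehicle treatment.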

Test [2] in a line: NCI Yeast Anticancer Drug Screen. Data for the mec2-1 strain (AID 157). Particulars: S. cerevisiae mec2-1 strain, hits give high values. In short, it runs like this:
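Strain: mec2-1 (DNA repair/cell cycle alteration). Compound exposure, then growth measured; inhibition expressed relative to vehicle.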

A short description of test [3]: NCI Yeast Anticancer Drug Screen. Data for the sgs1 mgt1 strain (AID 161).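 Further: 0% = growth of cultures given vehicle only.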 Particulars: S. cerevisiae sgs1 mgt1 strain, hits give high values. In short, it runs like this:
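Genetically altered yeast, compound exposure, growth inhibition relative to vehicle.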

Test [4] is described as follows: NCI Yeast Anticancer Drug Screen. Data for the cln2 rad14 strain (AID 165).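 Further: 0% = growth equal to vehicle treated cultures.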 To be noted: S. cerevisiae cln2 rad14 strain, hits give high values. In short, it runs like this:
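Compounds are applied to the cln2 rad14 yeast strain, and growth is then compared with that of vehicle-treated cultures to give inhibition.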

Test [5] can be described thus: NCI Yeast Anticancer Drug Screen. Data for the bub3 strain (AID 167). Particulars: S. cerevisiae bub3 mutant strain, hits give high values. In outline:
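Growth of a checkpoint-deficient yeast mutant is measured after compound exposure. Values represent inhibition relative to vehicle.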

Test [6] can be described thus: NCI Yeast Anticancer Drug Screen. Data for the mlh1 rad18 strain (AID 175). Particulars: S. cerevisiae mlh1 rad18 strain growth inhibition, hits give high values. In short, it runs like this: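 Read-out is yeast growth inhibition, calculated against vehicle-only controls. The compound was applied to a strain engineered with DNA damage repair alterations.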
Where [7] appears, read: at 5.0 µM (retest, dose inferred, filed as 0.5).
The mark [8] stands for this setting: at 50.0 µM (retest, dose inferred, filed as 5.0).

From PubChem BioAssay (NCI) come the findings set out here.

The panel holds about 79,000 compounds, 15% with a hit somewhere; the sample as a whole holds those more often. Unmarked numbers belong to inactive results. The source made the active and inactive calls. No stated cut-off is given here; in the data, active means growth inhibition above about 70%; inactive means the rest.

`O=c1c(Cl)c(Cl)cnn1CCCl`: the growth inhibition in test [1] (setting [7]) was 40%; in test [1] (setting [8]), 92% (active); in test [1] (at 50.0 µM), 74.9% (active); in test [2] (setting [7]) it was 9%; in test [2] (setting [8]), 48%; in test [2] (at 50.0 µM), 17.6%. Further, the growth inhibition in test [3] (setting [7]) is -1%; in test [3] (setting [8]), 47%; in test [3] (at 50.0 µM) it was -15.6%; in test [4] (setting [7]), 6%; in test [4] (setting [8]), 32%; in test [4] (at 50.0 µM), 7.15%. For the same compound, the growth inhibition was -6% in test [5] (setting [7]); 69% in test [5] (setting [8]); -10.5% in test [5] (at 50.0 µM); 15% in test [6] (setting [7]); 71% (active) in test [6] (setting [8]).
For `CCN1CCC(O)(c2ccc(Oc3ccccc3)cc2)C(C(=O)c2ccc(Oc3ccccc3)cc2)C1` (stereo not given), the growth inhibition is 25% in test [1] (setting [7]); 19% in test [1] (setting [8]); 32.9% in test [1] (at 50.0 µM); -10% in test [2] (setting [7]); -8% in test [2] (setting [8]); 22.5% in test [2] (at 50.0 µM). Further, the growth inhibition in test [3] (setting [7]) is 23%; in test [3] (setting [8]), 28%; in test [3] (at 50.0 µM), -21.9%; in test [4] (setting [7]) it was 18%; in test [4] (setting [8]), 35%; in test [4] (at 50.0 µM), 0.95%. Further, the growth inhibition in test [5] (setting [7]) is 14%; in test [5] (setting [8]) it was 38%; in test [5] (at 50.0 µM) it was -23.9%; in test [6] (setting [7]), 18%; in test [6] (setting [8]), 40%.
As for `Cc1ccc(NCCN(C)C)c2c(=O)c3cc(O)ccc3sc12`, the growth inhibition in test [1] (setting [7]) was 27%; in test [1] (setting [8]), 99% (active); in test [1] (at 50.0 µM) it was 88.7% (active); in test [2] (setting [7]), 5%; in test [2] (setting [8]) it was 99% (active); in test [2] (at 50.0 µM), 91.3% (active). The growth inhibition in test [3] (setting [7]) is 10%; in test [3] (setting [8]), 99% (active); in test [3] (at 50.0 µM), 91.2% (active); in test [4] (setting [7]), 15%; in test [4] (setting [8]) it was 98% (active); in test [4] (at 50.0 µM), 90% (active). Also, the growth inhibition in test [5] (setting [7]) is 4%; in test [5] (setting [8]), 98% (active); in test [5] (at 50.0 µM) it was 88.4% (active); in test [6] (setting [7]), 18%; in test [6] (setting [8]) it was 99% (active).
On to `COc1ccc2nc(C)cc(NCCCCCCCCCNc3cc(C)nc4ccc(OC)cc34)c2c1`, for which the growth inhibition in test [1] (setting [7]) is -17%; in test [1] (setting [8]), 94% (active); in test [1] (at 50.0 µM), 83.4% (active); in test [2] (setting [7]), -30%; in test [2] (setting [8]), 94% (active); in test [2] (at 50.0 µM), 87.9% (active). For the same compound, the growth inhibition in test [3] (setting [7]) is -2%; in test [3] (setting [8]), 96% (active); in test [3] (at 50.0 µM) it was 80.8% (active); in test [4] (setting [7]), -11%; in test [4] (setting [8]) it was 75% (active); in test [4] (at 50.0 µM) it was 71% (active). Moreover, the growth inhibition in test [5] (setting [7]) was -40%; in test [5] (setting [8]), 88% (active); in test [5] (at 50.0 µM), 78.5% (active); in test [6] (setting [7]), -21%; in test [6] (setting [8]) it was 93% (active).
Take `COc1cccc2c1C(=O)c1c(O)c3c(c(O)c1C2=O)C[C@@](O)(C(C)=O)C[C@@H]3OC1CC(O)C(O)C(C)O1` (stereo not given in full): the growth inhibition in test [1] (setting [7]) was 45%; in test [1] (setting [8]), 95% (active); in test [1] (at 50.0 µM), 84.7% (active); in test [2] (setting [7]) it was 21%; in test [2] (setting [8]) it was 94% (active); in test [2] (at 50.0 µM) it was 88.3% (active). The growth inhibition in test [3] (setting [7]) was 25%; in test [3] (setting [8]), 94% (active); in test [3] (at 50.0 µM) it was 85.2% (active); in test [4] (setting [7]) it was 46%; in test [4] (setting [8]), 90% (active); in test [4] (at 50.0 µM) it was 83.3% (active). Further, the growth inhibition is 34% in test [5] (setting [7]); 96% (active) in test [5] (setting [8]); 85.3% (active) in test [5] (at 50.0 µM); 40% in test [6] (setting [7]); 93% (active) in test [6] (setting [8]).
As for `CN(C)CCNc1ccc(CO)c2oc3ccc(O)cc3c(=O)c12`, the growth inhibition in test [1] (setting [7]) was 17%; in test [1] (setting [8]), 41%; in test [1] (at 50.0 µM), 26.5%; in test [2] (setting [7]), 13%; in test [2] (setting [8]), 41%; in test [2] (at 50.0 µM), 59.9%. Also, the growth inhibition was 13% in test [3] (setting [7]); 36% in test [3] (setting [8]); 9.95% in test [3] (at 50.0 µM); 22% in test [4] (setting [7]); 28% in test [4] (setting [8]); -14.1% in test [4] (at 50.0 µM). Further, the growth inhibition in test [5] (setting [7]) is 15%; in test [5] (setting [8]) it was 66%; in test [5] (at 50.0 µM), 49%; in test [6] (setting [7]), 21%; in test [6] (setting [8]), 63%.
`Cc1cc(NCCCCCCCNc2cc(C)nc3cc([N+](=O)[O-])ccc23)c2ccc([N+](=O)[O-])cc2n1`: the growth inhibition in test [1] (setting [7]) is 1%; in test [1] (setting [8]), 87% (active); in test [1] (at 50.0 µM) it was 68.5%; in test [2] (setting [7]) it was 15%; in test [2] (setting [8]), 83% (active); in test [2] (at 50.0 µM), 77% (active). Further, the growth inhibition was 5% in test [3] (setting [7]); 90% (active) in test [3] (setting [8]); 72.2% (active) in test [3] (at 50.0 µM); 14% in test [4] (setting [7]); 70% (active) in test [4] (setting [8]); 57.8% in test [4] (at 50.0 µM). For the same compound, the growth inhibition in test [5] (setting [7]) is 1%; in test [5] (setting [8]), 83% (active); in test [5] (at 50.0 µM), 73.1% (active); in test [6] (setting [7]), 5%; in test [6] (setting [8]) it was 88% (active).
As for `C/C(N=NC(=S)N1CCCCCC1)=C1\C=CC=CN1O`, the growth inhibition is 17% in test [1] (setting [7]); 38% in test [1] (setting [8]); 72.9% (active) in test [1] (at 50.0 µM); 12% in test [2] (setting [7]); 31% in test [2] (setting [8]); 74.2% (active) in test [2] (at 50.0 µM). Further, the growth inhibition in test [3] (setting [7]) is 14%; in test [3] (setting [8]), 27%; in test [3] (at 50.0 µM), 68.4%; in test [4] (setting [7]) it was 19%; in test [4] (setting [8]), 31%; in test [4] (at 50.0 µM), 30.6%. Besides, the growth inhibition in test [5] (setting [7]) was 21%; in test [5] (setting [8]), 33%; in test [5] (at 50.0 µM) it was 69%; in test [6] (setting [7]) it was 24%; in test [6] (setting [8]) it was 44%.
Regarding `Cc1ccc2c(c1)C1(C)OC(C=CC1=O)O2` (stereo not given), the growth inhibition is 88% (active) in test [1] (setting [7]); 100% (active) in test [1] (setting [8]); 88.2% (active) in test [1] (at 50.0 µM); 97% (active) in test [2] (setting [7]); 99% (active) in test [2] (setting [8]); 91% (active) in test [2] (at 50.0 µM). The growth inhibition is 91% (active) in test [3] (setting [7]); 100% (active) in test [3] (setting [8]); 91% (active) in test [3] (at 50.0 µM); 82% (active) in test [4] (setting [7]); 99% (active) in test [4] (setting [8]); 90.5% (active) in test [4] (at 50.0 µM). The growth inhibition in test [5] (setting [7]) is 97% (active); in test [5] (setting [8]) it was 100% (active); in test [5] (at 50.0 µM) it was 87.8% (active); in test [6] (setting [7]), 94% (active); in test [6] (setting [8]) it was 99% (active).
Take `CS(=O)(=O)OCCN(CCOS(C)(=O)=O)c1ccc(C=Nc2ccc(-c3csc(Cc4ccccc4)n3)cc2)c(Cl)c1`: the growth inhibition in test [1] (setting [7]) is 16%; in test [1] (setting [8]), 95% (active); in test [1] (at 50.0 µM), 71.2% (active); in test [2] (setting [7]), 7%; in test [2] (setting [8]), 93% (active); in test [2] (at 50.0 µM), 76.6% (active). Further, the growth inhibition in test [3] (setting [7]) was -22%; in test [3] (setting [8]), 83% (active); in test [3] (at 50.0 µM), 71% (active); in test [4] (setting [7]), 7%; in test [4] (setting [8]), 85% (active); in test [4] (at 50.0 µM), 77% (active). The growth inhibition in test [5] (setting [7]) is -35%; in test [5] (setting [8]), 78% (active); in test [5] (at 50.0 µM) it was 76% (active); in test [6] (setting [7]), 15%; in test [6] (setting [8]), 94% (active).
